Assay results from PubChem BioAssay AID651744 (Broad Institute, 2012).
About 3,100 (55%) of roughly 5,600 compounds were called active. Inconclusive results (about 3%) are left out.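 Rule for the calls: active = mean loss of cell viability signal at or above a set limit, and enough replicates individually reaching it; inconclusive = meets only the mean limit or only the replicate share; inactive = meets neither condition.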 The set was probably picked from earlier hits. These entries were drawn from the full list.

Test: NIH/3T3 fibroblast cytotoxicity, confirmation, cytotoxicity control, cell-based, cherry-pick, single point, set 2 (AID 651744);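 note: 0% = median of neutral control wells and 100% = median of positive control wells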
Settings: NIH/3T3 viability, CellTiter-Glo ATP luminescence, 90 h; at 24.9 µM; hits give high values

Q: With `COc1ccc(CN(C)C[C@H]2OCCCC[C@H](C)Oc3ccc(NC(=O)Nc4ccc5c(c4)OCO5)cc3C(=O)N([C@H](C)CO)C[C@@H]2C)cc1` as the molecule, how does the inhibition read?
A: The inhibition was 103% (active).

Q: Which inhibition does the source give for `O=C(c1ccccn1)N1CC[C@@H]2[C@H]1c1cc(-c3ccccc3)ccc1N[C@@H]2CO` here?
A: The inhibition was 7.5% (inactive).

Q: Which inhibition does the source give for `C[C@@H]1CCCCO[C@H](CN(C)Cc2ccc(Cl)c(Cl)c2)[C@H](C)CN([C@@H](C)CO)C(=O)c2cc(NC(=O)C3CCCCC3)ccc2O1` here?
A: The inhibition was 50.7% (active).

Q: Which inhibition does the source give for `C[C@@H]1CN([C@H](C)CO)S(=O)(=O)c2ccc(C#CC3CCCC3)cc2O[C@@H]1CN(C)C(=O)Cc1ccncc1` here?
A: The inhibition was 85.1% (active).

Q: For `Cc1ccc(S(=O)(=O)N(C)C[C@@H]2Oc3ncc(-c4cc5ccccc5o4)cc3C(=O)N([C@H](C)CO)C[C@@H]2C)cc1`, which inhibition is on record?
A: The inhibition was 14.8% (inactive).

Q: For `Cc1noc(C)c1S(=O)(=O)Nc1ccc2c(c1)C(=O)N([C@@H](C)CO)C[C@H](C)[C@@H](CN(C)C(=O)Nc1cccc3ccccc13)OCCCC[C@H](C)O2`, which inhibition is on record?
A: Its inhibition is 13.2% (inactive).

Q: With `COc1ccc(C#Cc2cnc3c(c2)C(=O)N([C@@H](C)CO)C[C@H](C)[C@@H](CN(C)C(C)=O)O3)cc1` as the molecule, how does the inhibition read?
A: The inhibition was 45.4% (active).

Q: With `CC(C)NC(=O)Nc1ccc2c(c1)C(=O)N([C@@H](C)CO)C[C@H](C)[C@H](CN(C)S(=O)(=O)c1ccc(Cl)cc1)OCCCC[C@H](C)O2` as the molecule, how does the inhibition read?
A: The inhibition was 14% (inactive).

Q: Which inhibition does the source give for `Cc1noc(C)c1S(=O)(=O)Nc1ccc2c(c1)C(=O)N([C@@H](C)CO)C[C@@H](C)[C@H](CN(C)S(=O)(=O)c1ccc(Cl)cc1)OCCCC[C@H](C)O2` here?
A: Its inhibition is -2.59% (inactive).

Q: With `C[C@@H]1CN([C@H](C)CO)S(=O)(=O)c2ccc(C#C[C@@H](C)O)cc2O[C@@H]1CN(C)Cc1ccc(-c2ccccc2)cc1` as the molecule, how does the inhibition read?
A: Its inhibition is 105% (active).

Q: For `Cc1cc(C(=O)Nc2cccc3c2O[C@@H](CN(C)Cc2ccc(C(=O)Nc4ccccc4N)cc2)[C@H](C)CN([C@@H](C)CO)C3=O)n(C)n1`, which inhibition is on record?
A: Its inhibition is 10.2% (inactive).

Q: For `C[C@@H]1CCCCO[C@H](CN(C)C(=O)Nc2ccc(C(F)(F)F)cc2)[C@H](C)CN([C@H](C)CO)C(=O)c2cc(NC(=O)Nc3ccc(C(F)(F)F)cc3)ccc2O1`, which inhibition is on record?
A: The inhibition was -27.4% (inactive).

Q: With `OC[C@@H]1[C@H](c2ccc(C#CC3CC3)cc2)[C@@H]2CN(CCC(F)(F)F)CCCCN12` as the molecule, how does the inhibition read?
A: The inhibition was 102% (active).

Q: For `COCCNC[C@@H]1[C@H](c2ccccc2)[C@H](CO)N1c1nc(C)c(C)s1`, which inhibition is on record?
A: Its inhibition is 5.9% (inactive).

Q: With `CC(C)C#Cc1ccc2c(c1)O[C@H](CN(C)Cc1ccccc1)[C@H](C)CN([C@@H](C)CO)S2(=O)=O` as the molecule, how does the inhibition read?
A: Its inhibition is 106% (active).

Q: Which inhibition does the source give for `O=C(Nc1cc(Cl)cc(Cl)c1)N[C@H]1CC[C@@H](CCNS(=O)(=O)c2cccc(F)c2)O[C@H]1CO` here?
A: The inhibition was 57.3% (active).

Q: Which inhibition does the source give for `COc1ccc(-c2ccc3c(c2)[C@@H]2[C@@H](CCN2C(=O)Cc2ccccn2)[C@H](CO)N3C)cc1` here?
A: Its inhibition is 9.06% (inactive).

Q: Which inhibition does the source give for `C[C@H]1CCCCO[C@H](CN(C)Cc2ccccc2)[C@@H](C)CN([C@@H](C)CO)C(=O)c2cc(NC(=O)NC3CCCCC3)ccc2O1` here?
A: The inhibition was 102% (active).

Q: With `C[C@H]1CN([C@@H](C)CO)C(=O)c2ccccc2-c2ccccc2CO[C@@H]1CN(C)S(=O)(=O)c1ccc(C(F)(F)F)cc1` as the molecule, how does the inhibition read?
A: The inhibition was 9.87% (inactive).

Q: With `C[C@H](CO)N1C[C@H](C)[C@@H](CN(C)S(=O)(=O)c2ccccc2F)Oc2ncc(C#Cc3ccccc3F)cc2C1=O` as the molecule, how does the inhibition read?
A: Its inhibition is 46.5% (active).

Q: With `C[C@@H]1CN([C@@H](C)CO)C(=O)c2cc(NC(=O)Nc3cccc4ccccc34)ccc2O[C@@H](C)CCCCO[C@H]1CN(C)Cc1ccccc1` as the molecule, how does the inhibition read?
A: Its inhibition is 104% (active).

Q: For `C[C@@H]1CN([C@H](C)CO)S(=O)(=O)c2ccc(-c3cccc(C#N)c3)cc2O[C@@H]1CN(C)C(=O)Nc1ccccc1F`, which inhibition is on record?
A: Its inhibition is 77.8% (active).

Q: Which inhibition does the source give for `C[C@@H]1CCCCO[C@H](CN(C)Cc2ccccc2)[C@H](C)CN([C@H](C)CO)C(=O)c2cc(NS(=O)(=O)c3ccc(Cl)cc3)ccc2O1` here?
A: Its inhibition is 104% (active).

Q: Which inhibition does the source give for `C[C@@H]1CN([C@@H](C)CO)C(=O)c2cc(C#Cc3ccccc3)cnc2O[C@H]1CN(C)C(=O)c1ccccn1` here?
A: Its inhibition is 34.3% (active).

Q: Which inhibition does the source give for `Cc1ccc(S(=O)(=O)Nc2ccc3c(c2)C(=O)N([C@H](C)CO)C[C@H](C)[C@H](CN(C)C(=O)Nc2ccc(F)cc2)OCCCC[C@H](C)O3)cc1` here?
A: Its inhibition is 1.65% (inactive).

Q: Which inhibition does the source give for `N#C[C@@H]1[C@H](c2ccc(C#Cc3cccc(F)c3)cc2)[C@@H](CO)N1C(=O)C1CCCC1` here?
A: Its inhibition is 105% (active).

Q: For `C[C@H]1CN([C@@H](C)CO)S(=O)(=O)c2ccc(C#CC3CCCC3)cc2O[C@@H]1CN(C)C(=O)c1cccc(F)c1`, which inhibition is on record?
A: The inhibition was 105% (active).

Q: For `C[C@@H]1CCCCO[C@H](CN(C)S(=O)(=O)c2cccs2)[C@H](C)CN([C@H](C)CO)C(=O)c2cc(NS(=O)(=O)c3ccc(F)cc3)ccc2O1`, which inhibition is on record?
A: Its inhibition is -27.9% (inactive).

Q: For `C[C@@H]1CN([C@@H](C)CO)S(=O)(=O)c2ccc(C#Cc3ccccc3)cc2O[C@@H]1CN(C)C(=O)Nc1ccccc1`, which inhibition is on record?
A: Its inhibition is 49.1% (active).

Q: Which inhibition does the source give for `COc1ccc(NC(=O)N(C)C[C@@H]2OCCCC[C@@H](C)Oc3ccc(NS(=O)(=O)c4ccc(Cl)cc4)cc3C(=O)N([C@H](C)CO)C[C@H]2C)cc1` here?
A: The inhibition was -14.7% (inactive).

Q: With `CCCC#Cc1ccc2c(c1)O[C@@H](CN(C)C(=O)c1ccccc1F)[C@H](C)CN([C@H](C)CO)S2(=O)=O` as the molecule, how does the inhibition read?
A: The inhibition was 24.6% (inactive).

Q: For `N#C[C@@H]1[C@@H](c2ccc(/C=C/c3ccccc3)cc2)[C@@H](CO)N1C(=O)C1CC1`, which inhibition is on record?
A: Its inhibition is 48.2% (active).

Q: For `C/C=C/c1ccc([C@H]2[C@@H](CNC(C)C)N(c3nc(CC)cs3)[C@H]2CO)cc1`, which inhibition is on record?
A: The inhibition was 103% (active).

Q: For `CC(C)CC#Cc1ccc2c(c1)O[C@H](CN(C)Cc1ccncc1)[C@H](C)CN([C@H](C)CO)S2(=O)=O`, which inhibition is on record?
A: Its inhibition is 104% (active).

Q: Which inhibition does the source give for `Cc1cccc(-c2ccc([C@@H]3[C@@H](CO)N4CCCCN(S(=O)(=O)c5cccs5)C[C@H]34)cc2)c1` here?
A: The inhibition was 95.2% (active).

Q: With `O=C(CN1CCOCC1)N1CCCCN2[C@H](CO)[C@H](c3ccc(-c4ccccc4)cc3)[C@@H]2C1` as the molecule, how does the inhibition read?
A: Its inhibition is 16.2% (inactive).

Q: Which inhibition does the source give for `CC(C)NC(=O)N1[C@H](C#N)[C@H](c2ccc(C#CC3CCCCC3)cc2)[C@H]1CO` here?
A: Its inhibition is 67.4% (active).

Q: With `O=C(Nc1ccc(Cl)cc1)N[C@@H]1CC[C@@H](CCNC(=O)c2ccccc2F)O[C@H]1CO` as the molecule, how does the inhibition read?
A: The inhibition was 4.33% (inactive).

Q: Which inhibition does the source give for `O=S(=O)(c1ccccc1)N1CC[C@@H]2[C@@H](CO)Nc3ccc(-c4ccccc4F)cc3[C@@H]21` here?
A: The inhibition was 23.8% (inactive).

Q: With `COc1cccc(S(=O)(=O)N2CCCCN3[C@H](CO)[C@H](c4ccc(-c5ccncc5)cc4)[C@H]3C2)c1` as the molecule, how does the inhibition read?
A: Its inhibition is 36.2% (active).

Q: Which inhibition does the source give for `CC(C)C#Cc1ccc([C@H]2[C@H](CO)N3CCCCN(C(=O)NC(C)C)C[C@@H]23)cc1` here?
A: Its inhibition is 50% (active).

Q: For `CCN(C[C@H]1[C@H](c2ccccc2)[C@H](CO)N1C(=O)C1CC1)C(=O)NC1CCCC1`, which inhibition is on record?
A: The inhibition was 4.07% (inactive).

Q: For `O=S(=O)(c1ccccc1)N1CC[C@@H]2[C@H]1c1cc(C#Cc3cccc(F)c3)ccc1N[C@@H]2CO`, which inhibition is on record?
A: The inhibition was 72.4% (active).
